An excerpt weighted towards active compounds, which were near 12% of everything screened.
WT yeast gro inh: growth inhibition of WT yeast, mitochondrial fusion screen. mitochondrial fusion phenotypic screen, WT strain. inhibition, % at 10 µM. hit rate 2.1% among 190,000. AID 1362; in the data active = inhibition above about 58%; tested in S. cerevisiae
Insulin prom inh: TRM-6 insulin promoter activity inhibition; AID 1273; inhibition, % at 2 µM; hit rate 0.9% among 130,000; TRM-6 cells (human fetal islet line), insulin promoter-eGFP reporter, imaging; reporter expression induced with tamoxifen;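 active = inhibition above the mean plus 3 SD, with well images judged a real hit on visual review, cut at about 60% in these data, passing the limit was not always enough; inconclusive = inhibition over the cutoff but images rejected on review; inactive = inhibition not above the cutoff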
ROMK primary: modulates human ROMK potassium channel activity. Tet-inducible ROMK, thallium flux fluorescence; actives lie on both sides. hit rate 2% among 130,000. B-score at 10 µM;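 active = signal ratio slope over the read window, or its plate-corrected B-score, at least 3 SD from the plate mean, either direction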;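 also: B-score of the F/F0 ratio slope over 7 to 12 s after thallium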
Target sequence (P48048 whole entry, looked up): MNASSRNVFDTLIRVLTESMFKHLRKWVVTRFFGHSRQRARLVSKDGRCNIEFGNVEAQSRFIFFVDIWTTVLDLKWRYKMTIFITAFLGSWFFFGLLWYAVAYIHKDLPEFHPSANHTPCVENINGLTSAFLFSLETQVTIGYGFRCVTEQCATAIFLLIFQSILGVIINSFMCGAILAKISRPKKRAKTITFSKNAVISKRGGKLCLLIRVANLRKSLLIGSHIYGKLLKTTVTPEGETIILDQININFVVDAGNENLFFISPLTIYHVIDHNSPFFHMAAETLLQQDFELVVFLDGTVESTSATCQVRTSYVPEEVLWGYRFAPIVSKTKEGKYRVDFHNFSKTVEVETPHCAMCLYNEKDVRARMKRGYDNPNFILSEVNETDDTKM
Lmaj promast: reduces viability of Leishmania major promastigotes | resazurin fluorescence viability | hit rate 9% among 200,000 | AID 1063 | inhibition, % at 10 µM; in the data active = inhibition above about 50%;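 also: promastigotes grown with compound for 44 hours at 28 °C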
KCC2 mod: modulates chloride dependent transport by human KCC2; Q9H2X9; KCC2 cells, thallium flux FluoZin-2 fluorescence; B-score of Tl+ flux slope (higher = more flux/activation; lower = inhibition) at 10 µM; hit rate 2.2% among 190,000; AID 1456;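 active = thallium flux slope and its plate-corrected score both differing from the plate sample mean at a set confidence after two filtering rounds, in either direction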;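 also: slope of fluorescence scaled to starting intensity during 10 to 20 s after thallium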
Ins promoter up: MIN6 insulin promoter up-regulation. MIN6 insulin promoter-GFP reporter, high-content imaging; hits give high values. z-score at 5 µM. hit rate 0.3% among 190,000;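 active = z-score above 3 at 5 µM with at least 500 cells counted in the well; inconclusive = wells under 500 cells, flagged as cytotoxic or low count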
KCC2 sec1: KCC2 (human) modulation, secondary assay; HEK293-KCC2, thallium flux, FluoZin2 fluorescence; hits give high values; normalised thallium flux (F/F0 slope) at 10 µM; hit rate 15% among 3,700; AID 1713; shares compounds with KCC2 mod;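 active = thallium flux slope above the same plate's solvent-only control mean plus 3 SD; inconclusive = the two replicate wells disagree; inactive = no significant difference from solvent-only control wells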
KCC2 bumet counter: bumetanide-insensitive thallium flux in KCC2 cells with ouabain, counter-screen; shares compounds with KCC2 mod; hit rate 49% among 3,700; HEK293-KCC2 + bumetanide/ouabain, thallium flux FluoZin2; hits give high values; normalized thallium flux at 10 µM;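 active = thallium entry rate above the same plate's blocked-transporter control wells by more than 3 SD; inconclusive = the two repeat wells disagree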;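 also: raw slope of fluorescence over initial fluorescence between 10 and 20 s after thallium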
KCC2 sec2: KCC2 (human) modulation, second secondary assay. HEK293-KCC2, thallium flux FluoZin2 fluorescence; actives lie on both sides; F/F0 rise rate, 10–20 s post-thallium. hit rate 23% among 3,700. normalized thallium flux at 10 µM. shares compounds with KCC2 mod. AID 1715;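 active = thallium flux slope more than 3 SD above or below the plate's solvent-only control mean, mostly below; inconclusive = the two repeat wells disagreed; inactive = no significant shift from solvent-only controls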;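 also: raw slope with 0.1% DMSO as baseline and bumetanide as block control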
HEK counter1: acts in parental HEK cells, KCC2 counter-screen; AID 1716; HEK293 parental cells, thallium flux FluoZin2, ouabain; baseline-ratio fluorescence slope, 10–20 s after thallium; thallium flux rate (normalised fluorescence) at 10 µM; hit rate 46% among 3,700; shares compounds with KCC2 mod;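 active = thallium flux rate significantly above the same plate's solvent-only control wells, beyond their mean plus 3 SD; inconclusive = the two replicate wells gave conflicting results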
KCC2 ouabain: confirmation of human KCC2 modulators with ouabain; shares compounds with KCC2 mod; HEK293-KCC2, thallium flux FluoZin2 fluorescence; bidirectional: low = inhibitor, high = activator; raw Tl+ flux slope (below DMSO = inhibition, above = activation) at 10 µM; hit rate 48% among 3,700; AID 1717;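 active = thallium flux slope beyond 3 SD from same-plate DMSO control mean in most replicates, usually higher, sometimes lower; inconclusive = repeat tests gave conflicting results; inactive = no significant difference from controls in most replicates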;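 also: slope of initial-normalized fluorescence between seconds 10 and 20 after thallium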
HEK counter2: counter-screen for KCC2 modulators: effect in parental HEK293 cells; shares compounds with KCC2 mod; AID 1718; hit rate 33% among 3,700; thallium flux slope at 10 µM; thallium flux FluoZin-2 fluorescence slope;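 active = thallium flux slope above the same plate's solvent-control mean plus 3 SD in both duplicate wells; inconclusive = duplicate wells that disagreed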;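 also: run without ouabain in cells lacking the KCC2 cotransporter; slope of fluorescence scaled to its starting value between 10 and 20 s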
Active calls of the source: *.

CCCCCC(=O)NC(=S)Nc1ccc(Cl)cn1 was read as WT yeast gro inh 11.8, Insulin prom inh -28.9, ROMK primary -0.211, Lmaj promast 38.8, KCC2 mod 8.25*, Ins promoter up 0.17, KCC2 sec1 0.00647, KCC2 bumet counter 0.0132*, KCC2 sec2 0.0348, HEK counter1 0.0161*, KCC2 ouabain inconclusive and HEK counter2 0.0184*.
`CCc1cccc2c(C(=O)CSc3nncn3C)c[nH]c12` gave WT yeast gro inh -9.6, ROMK primary -1.26, Lmaj promast 3.7, KCC2 mod 0.29 and Ins promoter up -0.13.
For CCOc1ccc(-c2nc(C#N)c(N3CCN(Cc4ccccc4)CC3)o2)cc1 the results were WT yeast gro inh -1.9, Lmaj promast 7.5, KCC2 mod -4.28*, Ins promoter up 0.84, KCC2 sec1 0.00781, KCC2 bumet counter 0.00661, KCC2 sec2 0.0271, HEK counter1 0.00711, KCC2 ouabain 0.0232* and HEK counter2 0.0101.
`CC(C)Cn1c(-c2ccc(C#N)cc2)nc2c1c(=O)[nH]c(=O)n2CC(C)C` gave WT yeast gro inh -0.2, Insulin prom inh -23.1, ROMK primary -0.738, Lmaj promast 1.2, KCC2 sec1 0.0105, KCC2 bumet counter 0.00473, KCC2 sec2 0.0318, HEK counter1 0.00755, KCC2 ouabain 0.0187 and HEK counter2 0.00995.
CC1CCCCN1C(=S)NC(=O)c1cccs1 (stereo not given) was read as KCC2 mod 36.4*, Ins promoter up 0.39, KCC2 sec1 0.0215*, KCC2 bumet counter 0.0572*, KCC2 sec2 0.0391, HEK counter1 0.0345*, KCC2 ouabain 0.0502* and HEK counter2 0.0164*.
`CCOc1ccc(-c2ccc(SCC(=O)N3CCN(c4ccccc4)CC3)nn2)cc1` gave WT yeast gro inh 6.6, Lmaj promast -3.2, KCC2 mod 0.598 and Ins promoter up -0.11.
`Cc1cccc(C(=O)N/C(=C\c2ccc(C)o2)C(=O)O)c1` gave ROMK primary -0.46, KCC2 mod -0.368 and Ins promoter up 0.11.
Screening CCOc1ccc(S(=O)(=O)c2c(C(=O)c3ccccc3)cnc3cc4c(cc23)OCCO4)cc1 returned WT yeast gro inh -0.8, Lmaj promast 35.9, KCC2 mod 0.0844 and Ins promoter up -0.11.
Screening Cc1cc(C)c(NC(=O)NC(=O)c2cccc(F)c2)c(C)n1 returned WT yeast gro inh 9.8, ROMK primary 0.149, Lmaj promast -5.6, KCC2 mod -4.13*, Ins promoter up 0.92, KCC2 sec1 0.0112, KCC2 bumet counter 0.00598, KCC2 sec2 0.0319, HEK counter1 0.00796, KCC2 ouabain 0.019 and HEK counter2 inconclusive.
`C=CCn1c(Cc2cccs2)nnc1SCC(=O)c1ccc2ccccc2c1` gave WT yeast gro inh -4.2, Insulin prom inh -46.7, Lmaj promast 0.6, KCC2 mod -5.95*, Ins promoter up 0.19, KCC2 sec1 0.0091, KCC2 bumet counter inconclusive, KCC2 sec2 0.0272*, HEK counter1 0.0065, KCC2 ouabain 0.0143* and HEK counter2 0.0105.
Screening S=C1NC2(CCCCC2)N=C1c1ccccc1 returned WT yeast gro inh -7.8, Insulin prom inh 0.0, ROMK primary -1.08, Lmaj promast 0.2, KCC2 mod 4.72*, Ins promoter up -0.19, KCC2 sec1 0.00954, KCC2 bumet counter 0.03*, KCC2 sec2 0.0336, HEK counter1 0.0118*, KCC2 ouabain inconclusive and HEK counter2 0.012*.
COc1ccc(OC)c(C2=NOC(C(=O)NCc3cccs3)C2)c1 (stereo not given) was read as WT yeast gro inh -12.4, ROMK primary 0.0655, Lmaj promast 1.9, KCC2 mod 0.428 and Ins promoter up -0.33.
`COc1ccc(CCN2C(=O)CC(NNC(=O)c3ccc(F)cc3)C2=O)cc1OC` (stereo not given) gave WT yeast gro inh -3.6, Insulin prom inh -55.1, Lmaj promast 3.1, KCC2 mod -0.322 and Ins promoter up -0.01.
`O=C(NNC(=S)NC(=O)c1ccccc1[N+](=O)[O-])c1ccc(Cl)cc1Cl` gave WT yeast gro inh 0.8, Insulin prom inh 16.7, ROMK primary -1.42, Lmaj promast -9.6, KCC2 mod 4.95*, Ins promoter up -0.22, KCC2 sec1 0.0108, KCC2 bumet counter 0.0155*, KCC2 sec2 0.0307, HEK counter1 0.0136*, KCC2 ouabain inconclusive and HEK counter2 0.0112.
`Cc1ccc(C(=O)NN2C(=O)/C(=C/c3cn(C)c4ccccc34)SC2=S)cc1` gave WT yeast gro inh 0.0, Insulin prom inh -35.1, ROMK primary 0.0387, Lmaj promast 37.3, KCC2 mod -3.72*, KCC2 sec1 0.00464*, KCC2 bumet counter 0.00387, KCC2 sec2 0.0255*, HEK counter1 0.00512*, KCC2 ouabain 0.0253* and HEK counter2 0.00889.
`O=C(CSc1ccc(-c2ccco2)nn1)NC1CCCCC1` gave WT yeast gro inh -6.1, Insulin prom inh -7.7, Lmaj promast 4.2, KCC2 mod 0.0708 and Ins promoter up 1.07.
Screening COc1ccc(NC(=O)CSc2nc(-c3ccncc3)nn2CC(=O)N2CCCC2)cc1 returned WT yeast gro inh 6.5, Insulin prom inh 21.2, ROMK primary 0.0387, Lmaj promast -7.5, KCC2 mod -4.25*, Ins promoter up -0.45, KCC2 sec1 0.0069, KCC2 bumet counter 0.00477, KCC2 sec2 0.0279, HEK counter1 0.00737, KCC2 ouabain 0.018 and HEK counter2 0.0105.
Screening O=C(CSc1cccc2cccnc12)Nc1ccc(S(=O)(=O)N2CCOCC2)cc1 returned KCC2 mod 9.57*, Ins promoter up 0.09, KCC2 sec1 0.00604, KCC2 bumet counter 0.0196*, KCC2 sec2 0.028, HEK counter1 0.0156*, KCC2 ouabain inconclusive and HEK counter2 0.0135*.
